BJeLR lethal: kills HRASV12-expressing BJeLR cells; BJeLR (HRASV12) viability, CellTiter-Glo ATP luminescence, 48 h; 300,000 tested, 0.17% active; inhibition, % (concentration not given with the values); in the data active = inhibition above about 50%; inconclusive = no clear call, values can overlap the other calls
BoNT-F LC inh: inhibitors of Botulinum neurotoxin F light chain protease | 360,000 tested, 0.22% active | Multiplex microsphere protease cleavage assay, flow cytometry | inhibition, % at 10 µM; in the data active = inhibition above about 35%, passing the limit was not always enough; inconclusive = no clear call, values can overlap the other calls; note: plate controls were buffer without enzyme for full effect and enzyme alone for no effect
BoNT-A LC inh2: blocks Botulinum neurotoxin A light chain protease; multiplex microsphere protease substrate cleavage, flow cytometry; inhibition, % at 10 µM; 360,000 tested, 0.17% active; note: plate controls were buffer without enzyme for full effect and enzyme alone for no effect
Anthrax LF inh2: anthrax lethal factor protease inhibition; 360,000 tested, 0.12% active; inhibition, % at 10 µM; P15917; AID 588501; multiplex microsphere protease cleavage assay, LF; note: plate controls were buffer without enzyme for full effect and enzyme alone for no effect
Bead autofluor: compound fluorescence in toxin protease inhibitor counterscreen; compound autofluorescence counterscreen, microsphere flow cytometry; hits give high values; fluorescence intensity (test concentration not listed); 360,000 tested, 3.1% active; in the data active = fluorescence intensity above about 16000; inconclusive = no clear call, values can overlap the other calls
SARS 3CLpro inh: SARS-CoV 3CLpro protease inhibition; recombinant SARS-CoV 3CLpro, quenched FRET peptide cleavage; inhibition, % at 6 µM; AID 1706; 290,000 tested, 0.14% active; in the data active = inhibition above about 12%
* marks the source's active call; other numbers are inactive results. Compounds with a hit are over-represented: about 3.6% of the library has one in this group of screens. Cut-off read from the data, not from the text of the source, unless noted: active = inhibition above about 30%; inconclusive = no clear call, values can overlap the other calls; inactive = below that.

`CN(C)/C=C/C(=O)c1cnc(-c2cccc(Cl)c2)s1` gave BJeLR lethal 9.3, BoNT-F LC inh 42.3*, BoNT-A LC inh2 6.8, Anthrax LF inh2 -6.9, Bead autofluor 4682 and SARS 3CLpro inh 0.8.
COc1ccc(C(=O)NN)cc1COc1ccc(Br)cc1 was read as BJeLR lethal -12.2, BoNT-F LC inh -4.4, BoNT-A LC inh2 0.0, Anthrax LF inh2 0.4, Bead autofluor 19591* and SARS 3CLpro inh 5.7.
For CCS(=O)(=O)N1CCC(C(=O)Nc2ccc(C(C)=O)cc2)CC1 the results were BJeLR lethal 0.9, BoNT-F LC inh 4.2, BoNT-A LC inh2 -3.7, Anthrax LF inh2 8.8, Bead autofluor 4144 and SARS 3CLpro inh 0.8.
O=C(c1cccs1)c1coc2ccc(O)c(CN(CCO)CCO)c12 was read as BJeLR lethal 0.3, BoNT-F LC inh 10.0, BoNT-A LC inh2 2.3, Anthrax LF inh2 -0.5, Bead autofluor 21865* and SARS 3CLpro inh 0.8.
Screening Cc1ccc(C(=O)NNC(=O)c2ccoc2C)s1 returned BoNT-F LC inh -9.0, BoNT-A LC inh2 0.3, Anthrax LF inh2 -2.0 and Bead autofluor 5180.
For COc1ccccc1CNS(=O)(=O)c1ccc(NC(C)=O)cc1 the results were BJeLR lethal 2.3, BoNT-F LC inh -2.1, BoNT-A LC inh2 -1.6, Anthrax LF inh2 -2.4, Bead autofluor 22915* and SARS 3CLpro inh 1.1.
CC1CC(C)(C)NC(=S)N1CC(=O)NCc1ccccc1Cl (configuration not stated) was read as BJeLR lethal -3.5, BoNT-F LC inh -6.6, BoNT-A LC inh2 -0.1, Anthrax LF inh2 -0.5, Bead autofluor 2240 and SARS 3CLpro inh 7.2.
For FC(F)(F)c1cc(Sc2ccccc2)nc(-c2ccccn2)n1 the results were BJeLR lethal 2.9, BoNT-F LC inh -2.1, BoNT-A LC inh2 -0.1, Anthrax LF inh2 -2.0, Bead autofluor 16298* and SARS 3CLpro inh -2.4.
CCOC(=O)Cc1csc(NC(=O)c2c(C)noc2C)n1 was read as BJeLR lethal 6.7, BoNT-F LC inh -3.3, BoNT-A LC inh2 0.7, Anthrax LF inh2 1.6, Bead autofluor 4343 and SARS 3CLpro inh 1.3.
`CSc1cnn(CCC#N)c(=O)n1` gave BoNT-F LC inh 2.4, BoNT-A LC inh2 -0.2, Anthrax LF inh2 -4.1 and Bead autofluor 6035.
Cc1nc(NC(=S)NC(=O)c2ccccc2)sc1C(=O)N(C)C was read as BJeLR lethal -5.3, BoNT-F LC inh 1.3, BoNT-A LC inh2 0.7, Anthrax LF inh2 -3.3, Bead autofluor 21936* and SARS 3CLpro inh 3.2.
`CC(C)C(CCNC(=O)CC(Cc1ccccc1)c1ccco1)c1ccco1` (configuration not stated) gave BJeLR lethal -2.7, BoNT-F LC inh -3.3, BoNT-A LC inh2 -1.3, Anthrax LF inh2 -2.4, Bead autofluor 17138* and SARS 3CLpro inh 6.9.
N#Cc1ccc2ccn(CC(=O)NC3CCCCC3)c2c1 was read as BJeLR lethal -4.1, BoNT-F LC inh 0.4, BoNT-A LC inh2 0.6, Anthrax LF inh2 -3.5, Bead autofluor 16380* and SARS 3CLpro inh 0.7.
`c1ccc2c(CN3CCCCCCC3)c[nH]c2c1` gave BJeLR lethal 5.8, BoNT-F LC inh -5.1, BoNT-A LC inh2 -1.7, Anthrax LF inh2 -2.7, Bead autofluor 17395* and SARS 3CLpro inh 4.0.
Screening O=C(O)c1ccn2c(C(=O)c3ccccc3)c(-c3ccccc3)cc2c1 returned BJeLR lethal 6.1, BoNT-F LC inh inconclusive, BoNT-A LC inh2 5.8, Anthrax LF inh2 8.1, Bead autofluor 4775 and SARS 3CLpro inh 4.5.
`COc1ccc(N2CCN(S(=O)(=O)c3c(C)nc4scc(C)n4c3=O)CC2)cc1` gave BJeLR lethal 1.2, BoNT-F LC inh 2.0, BoNT-A LC inh2 1.1, Anthrax LF inh2 1.0, Bead autofluor 4209 and SARS 3CLpro inh -0.4.
`O=C(NC1CCCCCCC1)c1ccc2c(c1)OCO2` gave BJeLR lethal -4.9, BoNT-F LC inh -5.6, BoNT-A LC inh2 -0.9, Anthrax LF inh2 1.0, Bead autofluor 3642 and SARS 3CLpro inh -1.5.
`CCOC(=O)N1CC=C2C(C#N)=C(N)C(C#N)(C#N)[C@H](c3ccc(OCC)c(OCC)c3)[C@H]2C1` gave BJeLR lethal 2.2, BoNT-F LC inh -3.1, BoNT-A LC inh2 -1.9, Anthrax LF inh2 0.4, Bead autofluor 20898* and SARS 3CLpro inh 1.1.
Screening Cc1ccc(S(=O)(=O)NCc2cc(=O)n(C)c(=O)n2C)cc1C returned BJeLR lethal 0.7, BoNT-F LC inh -1.5, BoNT-A LC inh2 -2.1, Anthrax LF inh2 -3.4, Bead autofluor 5650 and SARS 3CLpro inh -1.0.
Cn1cnc(Sc2ncnc3nc[nH]c23)c1[N+](=O)[O-] was read as BJeLR lethal 53.7*, BoNT-F LC inh -2.1, BoNT-A LC inh2 -0.6, Anthrax LF inh2 -4.9, Bead autofluor 4294 and SARS 3CLpro inh 3.1.
CCOc1cccc2cc(-c3csc(NC(=O)CCC(=O)N4CCC(C)CC4)n3)c(=O)oc12 was read as BJeLR lethal -0.3, BoNT-F LC inh -1.9, BoNT-A LC inh2 -1.2, Anthrax LF inh2 0.5, Bead autofluor 22950* and SARS 3CLpro inh -5.2.
`COc1ccc2[nH]c3c(=O)n(CCCCC(=O)N4CCCC4)c(=S)[nH]c3c2c1` gave BJeLR lethal -0.3, BoNT-F LC inh -0.4, BoNT-A LC inh2 0.0, Anthrax LF inh2 -1.0, Bead autofluor 23557* and SARS 3CLpro inh -1.7.
CCCCN(CCCNC(=O)c1c(C)cc(=O)oc1C)c1ccccc1 was read as BJeLR lethal -0.6, BoNT-F LC inh -0.2, BoNT-A LC inh2 -1.2, Anthrax LF inh2 -2.9, Bead autofluor 22469* and SARS 3CLpro inh 3.2.
CC1CC(C)(C)NC(=S)N1CC(=O)NCc1ccc(Cl)cc1 (configuration not stated) was read as BJeLR lethal 16.9, BoNT-F LC inh 47.0*, BoNT-A LC inh2 4.3, Anthrax LF inh2 0.4, Bead autofluor 2781 and SARS 3CLpro inh 1.5.
O=C1C=Cc2cccc3ccc(O)c1c23 was read as BoNT-F LC inh 12.3, BoNT-A LC inh2 61.1*, Anthrax LF inh2 38.0* and Bead autofluor 3437.
Cc1ccc(N2C(=O)C(Cl)=C(N3CCCCCC3)C2=O)c(C)c1 was read as BJeLR lethal 12.1, BoNT-F LC inh -17.0, BoNT-A LC inh2 2.6, Anthrax LF inh2 -2.4, Bead autofluor 3125 and SARS 3CLpro inh -0.6.
CCCCNC(=O)C1(C)CCN1Cc1cccc2c(OC)cc(C(=O)OCC)cc12 (configuration not stated) was read as BoNT-F LC inh -4.1, BoNT-A LC inh2 -0.7, Anthrax LF inh2 -1.8 and Bead autofluor 3029.
For O=C(CCN1CCCCC1)N/N=C/c1c[nH]c2ccccc12 the results were BJeLR lethal -2.3, BoNT-F LC inh -2.9, BoNT-A LC inh2 -0.7, Anthrax LF inh2 -0.2, Bead autofluor 4370 and SARS 3CLpro inh 2.2.

Compound activity as filed in PubChem.
